High-throughput results: PubChem BioAssay, several laboratories
NALP3 yeast inh = NALP3 inflammasome inhibitors in reconstituted yeast, primary screen, luminescence, uHTS; Yeast reconstituted NLRP3/ASC/caspase-1, beta-gal luminescence, 24 h; inhibition, % at 10 µM; actives 0.39% (n = 330,000);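 active = inhibition of 50% or more; inactive = inhibition below 50%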
tim10-1 inh = growth inhibitors of tim10-1 mutant yeast, primary screen, luminescence, uHTS. AID 463190, 2010. actives 2.2% (n = 330,000). inhibition, % at 20 µM. S. cerevisiae tim10-1 ts strain growth, BacTiter-Glo, 24 h;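 active = inhibition of at least 40%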;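 note: mutant grown at 25 °C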
PfHsp90 yeast 2 = growth inhibition of PfHsp90-expressing yeast, primary screen, antimalarial PfHsp90 inhibitor project, S. cerevisiae, BacTiter-Glo luminescence, single point, set 2. actives 0.32% (n = 310,000). AID 504621, 2011. BacTiter-Glo ATP, 48 h; yeast lacking PDR1 and PDR3 efflux regulators. inhibition, % at 9.4 µM;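 active = every replicate shows inhibition above about 80%, whatever the replicate mean, limit read from the data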
tim23-1 inh = growth inhibitors of tim23-1 mutant yeast, primary screen, luminescence, uHTS. S. cerevisiae tim23-1 growth, BacTiter-Glo luminescence, 24 h. actives 1.3% (n = 330,000). inhibition, % at 20 µM. AID 463212, 2010;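 active = growth inhibition of the mutant yeast at or above 50%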;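 note: temperature-sensitive mutant grown at 25 °C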
TIM10 inh = growth inhibitors of isogenic TIM10 control yeast, primary screen, counter-screen for tim10-1 yeast inhibitor project, luminescence, uHTS | actives 1.4% (n = 330,000) | inhibition, % at 10 µM | S. cerevisiae TIM10 strain growth, BacTiter-Glo luminescence, 24 h;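 active = inhibition of 40% or more at the single tested concentration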;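 note: wild-type TIM10 isogenic control strain grown at permissive 25 °C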
NALP1 yeast inh = NALP1 inflammasome inhibitors in reconstituted yeast, colorimetric, S. cerevisiae, triplicate retest. S. cerevisiae NALP1/ASC/caspase-1 growth, X-gal OD620, 72 h. inhibition, % at 10 µM. actives 0.61% (n = 280,000); in the data active = inhibition mostly above about 24%, no sharp cut-off; inactive = mostly below about 32%
Of the large screens only hits and unclear results are named; the others gave an inactive call. Hits are enriched below; roughly 4.2% of the tested compounds scored in any of these assays.

CCCCCCCCC(=O)N/N=C/c1ccccn1	none
Cc1ccc(N(Cc2cc3ccc(C)cc3[nH]c2=O)S(C)(=O)=O)c(C)c1	none
NC(N)=N/N=C/c1ccccc1	none
COc1cc(C(=O)NCCN2C(=O)S/C(=C\c3ccc(F)cc3)C2=O)ccc1OCC(=O)N1CCOCC1	none (no result: PfHsp90 yeast 2)
Fc1ccc(C2CCCN2Cc2nc(Cc3ccccc3F)no2)cc1 (stereo not given)	NALP1 yeast inh 24
O=C(CSc1nncc(=O)[nH]1)NC1CCCCC1	none
N#C/C(=C\c1cccc([N+](=O)[O-])c1)C(=O)NCc1ccc(Cl)cc1	PfHsp90 yeast 2 105 (no result: NALP3 yeast inh, tim10-1 inh, tim23-1 inh, TIM10 inh)
CCOc1ccc2c(ccc(/C=C/c3cc(C)c4cccnc4c3O)[n+]2C)c1	PfHsp90 yeast 2 115 (no result: NALP3 yeast inh, tim10-1 inh, tim23-1 inh, TIM10 inh, NALP1 yeast inh)
CCOC(=O)[C@H]1[C@H]2COc3ccc(Br)cc3[C@H]2N2C(=O)CN(Cc3ccc(C)cc3)C(=O)[C@@]12C	none (no result: NALP3 yeast inh, tim10-1 inh, tim23-1 inh, TIM10 inh, NALP1 yeast inh)
Cc1ccc(C2=Nn3c(COc4ccc(Cl)cc4)nnc3SC2CC(=O)O)cc1 (stereo not given)	none
CC1=C/C(=N\OS(=O)(=O)c2ccccc2)C(C(C)C)=CC1=O	PfHsp90 yeast 2 104, NALP1 yeast inh 102 (no result: NALP3 yeast inh, tim10-1 inh, tim23-1 inh, TIM10 inh)
O=C1CS/C(=C/C(=O)c2ccccc2)N1	none
CCc1ccccc1NC(=O)c1cccc(Oc2ccc([N+](=O)[O-])cc2Cl)c1	PfHsp90 yeast 2 92
O=S(=O)(NC1=NCCC1)c1cccc(NS(=O)(=O)c2ccc(OC(F)(F)F)cc2)c1	none
CCOc1ccc(C(=O)NC(=S)Nc2cccnc2)cc1	none
Cc1cc(Br)ccc1OCCn1ccnc1	NALP1 yeast inh 55
COc1ccccc1NS(=O)(=O)c1ccc(-c2cnc(C3CC3)o2)cc1	none
CC1(C)CC(=O)C(N=Nc2ccc(-c3ccccc3)cc2)=C(O)C1	none
COc1ccccc1N1CCN(C(=O)Nc2ccc(F)c(Cl)c2)CC1	none
COc1cccc(C(=O)Oc2ccc(N3C(=O)CCC3=O)c(C)c2)c1	NALP1 yeast inh 35
N=c1c2c(-c3ccccc3)c(-c3ccccc3)n(Cc3ccccc3)c2ncn1CCCn1ccnc1	NALP1 yeast inh 30
COc1ccc(C(C)(C)C)cc1NC(=O)Nc1ccc2c(c1)OCO2	PfHsp90 yeast 2 86
N#Cc1ccc(OCC(=O)NCCc2ccccn2)cc1	NALP1 yeast inh 36
Clc1ccccc1C(c1ccccc1)(c1ccccc1)n1ccnc1	PfHsp90 yeast 2 90
O=C(NCCC1=CCCCC1)c1ccc2c(c1)N(Cc1ccccc1)C(=O)CS2	NALP1 yeast inh 38 (no result: PfHsp90 yeast 2)
CC(C)c1cccc(-c2ccc3c(c2)S(=O)(=O)c2cccc(C(=O)NCc4ccccc4Cl)c2C3=O)c1	none (no result: NALP1 yeast inh)
CCCN1C(=O)/C(=C/c2nc3ccccc3c(=O)[nH]2)c2cc(C)ccc21	none
Oc1cccc2ccc(/C=C/c3c(F)cccc3Cl)nc12	none
CN(Cc1nccn1C)C(=O)c1ccc2nc(Cc3ccccc3F)oc2c1	none
COc1cccc2c1C(=O)c1c(O)c3c(c(O)c1C2=O)CC(O)(C(C)=O)CC3OC1CC(N(C)C)C(O)C(C)O1 (stereo not given)	PfHsp90 yeast 2 98 (no result: NALP3 yeast inh, tim10-1 inh, tim23-1 inh, TIM10 inh, NALP1 yeast inh)
COc1ccc(S(=O)(=O)N2CCN(Cc3ccco3)CC2)cc1	none
CCOc1ccccc1NC(=O)CSc1ccccc1	NALP1 yeast inh 27
O=c1[nH]c(CN2CCOCC2)nc2ccccc12	NALP1 yeast inh 24
Cc1cc(Cl)c(OCCOCCN2CCC(C)CC2)c(Br)c1	NALP1 yeast inh 52
CCOC(=O)c1sc(NC(=O)CC)nc1C	none
CCCCOc1ccc(CSC2=NCCN2)cc1[N+](=O)[O-]	NALP1 yeast inh 47
Cc1ccc(NC(=O)c2cc(N3C(=O)C=CC3=O)ccc2N2CCOCC2)cc1Cl	PfHsp90 yeast 2 105 (no result: NALP3 yeast inh, tim10-1 inh, tim23-1 inh, TIM10 inh)
CCOC(=O)c1c(C)[nH]c(C2=NNC(=Nc3cccc(Cl)c3)SC2)c1C	none (no result: PfHsp90 yeast 2)
COc1cc2c(cc1OC)CN(C(=O)c1sc(-c3cnccn3)nc1C)CC2	none
O=C(CSCc1ccccc1)N=Nc1c(O)[nH]c2ccccc12	none
O=C(O)c1nn(CC(=O)N(C2CCCCC2)C2CCCCC2)c(=O)c2ccccc12	none
COc1ccc(CNC(=O)CC2C[C@H](C(=O)N3CCCCC3)[C@@]3(C)c4[nH]c5ccccc5c4CCN3C2=O)cc1OC (stereo not given in full)	none (no result: NALP1 yeast inh)
O=C(CCn1c(=S)oc2ccccc21)NC1CCCCCCC1	none (no result: NALP1 yeast inh)
COc1ccc(C(=O)Nc2ccccc2C(=O)NC(C)C)cc1OC	NALP1 yeast inh 36
CCN1/C(=C/c2ccc3cc(C)cc(C)c3[n+]2CC)Sc2cc(C)ccc21	PfHsp90 yeast 2 102 (no result: NALP3 yeast inh, tim10-1 inh, tim23-1 inh, TIM10 inh)
CN(C)c1ccc(NC(=O)c2cccc(N3C(=O)CCC3=O)c2)cc1	NALP1 yeast inh 40
CC1(C)CC(=O)c2cn3nc(C(F)(F)F)nc3nc2C1	NALP1 yeast inh 43
O=C(CN1CCN(c2ccc(O)cc2)CC1)N(C1CC1)C1CCS(=O)(=O)C1 (stereo not given)	none (no result: PfHsp90 yeast 2, NALP1 yeast inh)
Cc1[nH]c(N=Nc2ccccc2)nc1N=Nc1ccccc1	PfHsp90 yeast 2 104
COc1ccc(NC(=O)Cn2c(=O)sc3ccccc32)c(OC)c1	NALP1 yeast inh 39 (no result: PfHsp90 yeast 2)
Cc1cc(Br)ccc1OCCCCN1CCC(C)CC1	NALP1 yeast inh 56
CC(=O)c1ccc(OCC(O)CN2CCN(Cc3ccccc3)CC2)cc1 (stereo not given)	NALP1 yeast inh 41
CCC(C)c1ccc(OCCn2ccnc2)cc1 (stereo not given)	NALP1 yeast inh 53
CC(=O)Nc1ccc(S(=O)(=O)NCCC(=O)NCc2ccncc2)cc1	none (no result: NALP1 yeast inh)
CC(=O)Nc1ccc(-c2cc(NC(C)=O)n(-c3ccccc3)n2)cc1	none
CC(=O)Nc1cccc(OCC(=O)Nc2sccc2C(N)=O)c1	none
CN(c1ccc(OCC(=O)OCC(=O)Nc2ccc([N+](=O)[O-])cc2)cc1)S(=O)(=O)c1cccs1	none (no result: NALP3 yeast inh, tim10-1 inh, tim23-1 inh, TIM10 inh, NALP1 yeast inh)
CCOc1ccc(N2C(=O)C3C4C=CC([C@H]5CC45)[C@@H]3C2=O)cc1 (stereo not given in full)	none
Cc1cccc(C(=O)NCC(=O)OCc2nc(N)nc(Nc3ccccc3C)n2)c1	none (no result: PfHsp90 yeast 2, NALP1 yeast inh)
CCN(CC)CC#CCC(C)(c1ccccc1)c1ccccc1	NALP1 yeast inh 31
Cc1cc(NCCCO)n2nc(-c3cccs3)cc2n1	none
CC(NCC(=O)Nc1cc(S(=O)(=O)N2CCCCCC2)ccc1Cl)c1ccccc1 (stereo not given)	none
Cc1ccc(/C=C2\SC(=S)N(CC(=O)Nc3cccnc3)C2=O)cc1	none
COc1ccc(/C=N\NC(=O)COc2ccc(C(C)(C)C)cc2)cc1Cn1nc(C)cc1C	NALP1 yeast inh 38
C=CC[C@@H](CC(=O)N[C@H](CO)Cc1ccccc1)C(=O)N[C@H](COC(=O)[C@@H](CC=C)CC(=O)OC(C)(C)C)Cc1ccccc1	none (no result: NALP1 yeast inh)
Cc1ccccc1-c1noc(-c2ccccc2C(=O)NCc2ccco2)n1	NALP1 yeast inh 39
Cc1cc(C(=O)COC(=O)c2nccnc2N)c(C)n1C	none
COc1cccc(-c2c(NC(=O)c3ccco3)oc3ccc(Cl)cc3c2=O)c1	none
